Reference: ChEMBL document CHEMBL1157539, “Thousands of chemical starting points for antimalarial lead identification” (Nature, 2010)

Assays:
Assay type in all cases: functional
[1] = tested on: Plasmodium falciparum; experiment: GSK_TCMDC: Inhibition of Plasmodium falciparum 3D7 in whole red blood cells, using parasite LDH activity as an index of growth. Test compounds present at 2uM
[2] = tested on: Plasmodium falciparum; experiment: GSK_TCMDC: Inhibition of Plasmodium falciparum Dd2 in whole red blood cells, using parasite LDH activity as an index of growth. Test compounds present at 2uM
[3] = tested on: HepG2; experiment: GSK_TCMDC: Percent inhibition of human HepG2 cell line. Test compounds present at 10uM.

Row | SMILES | Inhibition [1] [%] | Inhibition [2] [%] | Inhibition [3] [%]
1 | CCn1c(SCc2ccc(F)cc2)nc2sc3c(c2c1=O)CCN(C)C3 | 95 | 81 | 2
2 | CC(C)(CNC(=O)C1CCN(CCOc2ccc(F)c(F)c2)CC1)c1nc(-c2ccc(Cl)c(O)c2)c(-c2ccncc2)[nH]1.Cl | 100 | 19 | 41
3 | O=C(/C=C/c1ccc(Cl)c(Cl)c1)NCCCCCN1CCC(NC(=O)c2ccc([N+](=O)[O-])cc2)CC1 | 100 | 6 | 36
4 | COc1ccc2ccccc2c1C=NN=c1cc(C)[nH]c2cc(C(F)(F)F)ccc12 | 92 | 4 | 1
5 | CN(C)CCOc1cc(NC(=O)Nc2ccc(Cl)cc2C(F)(F)F)ccc1I | 96 | 16 | 0
6 | CC(C)(C)c1ccc(CNCCOc2ccc(Nc3nnc(-c4ccc(-c5ncc[nH]5)cc4)o3)c3ccccc23)cc1.O=C(O)C(F)(F)F | 100 | 88 | 43
7 | O=C(NCCCCN1CCC(c2ccc3c(c2OCC2CC2)CCCC3)CC1)c1ccc(NC(=O)c2ccc(Cl)cc2)cc1 | 100 | 93 | 23
8 | CCCCCCNC[C@@H](O)[C@H](Cc1ccccc1)NC(=O)c1cc(NCC)cc(N2CCCCS2(=O)=O)c1.Cl | 100 | 98 | 5
9 | O=C(O)C(F)(F)F.Oc1ccc(CCNc2nc(NCc3ccccc3-c3ccc(F)cc3)nc(N3CCNCC3)n2)cc1 | 92 | 24 | 15
10 | Cc1ccc(CNC(=O)[C@H](CC(C)C)Nc2cc(C)nc(Nc3ccccc3)n2)cc1.O=C(O)C(F)(F)F | 97 | 19 | 12
11 | Cl.O=S(=O)(Nc1ccc2nccc(N3CCNCC3)c2c1)c1ccc2oc3ccccc3c2c1 | 100 | 2 | 16
12 | COc1ccc(NC(=O)[C@H](C)Nc2cc(C)nc(NCC3CCCCC3)n2)cc1.O=C(O)C(F)(F)F | 92 | 13 | 12
13 | CN(C)S(=O)(=O)c1ccc(C(=O)N(c2nc(-c3ccccc3)cs2)C2CCCCC2)cc1 | 98 | 46 | 7
14 | Br.CCCCCCn1c2c(c(=N)c3c1CCC3)CCCC2 | 99 | 76 | 31
15 | O=C(Cc1cn(-c2ccccc2)nc1-c1ccc(Cl)cc1)Nc1nccs1 | 88 | 8 | 9
16 | N#Cc1cccc(NC(=O)Nc2ccc(-c3ccc(-c4nc5cc(C(F)(F)F)ccc5[nH]4)cc3)cc2)c1 | 100 | 100 | 51
17 | CCNc1cc(C(=O)N[C@@H](Cc2ccccc2)[C@H](O)CN[C@@H]2CCc3ccccc32)cc(N2CCCC2=O)c1 | 92 | 93 | 0
18 | O=C(Nc1ccc(-c2nc3ccccc3[nH]2)cc1)c1cncc(Br)c1 | 95 | 49 | 35
19 | Cc1ccc2nc3ccccc3c(NCCN3CCN(C)CC3)c2c1.Cl | 100 | 6 | 19
20 | CCCCOc1c(CCNCCCCNCCc2cc(F)c3ccccc3c2OCCCC)cc(F)c2ccccc12.CS(=O)(=O)O | 96 | 78 | 97

Row | SMILES | Inhibition [1] [%] | Inhibition [2] [%] | Inhibition [3] [%]
21 | CC(C)CCCC(C)(C)NC[C@@H](O)[C@H](Cc1ccccc1)NC(=O)c1cccc(OCC2CC2)c1 | 96 | 91 | 99
22 | Cc1ncc([N+](=O)[O-])n1CCOC(=O)NC(Nc1ccc(Br)cc1)C(Cl)(Cl)Cl (stereo not given) | 99 | 100 | 0
23 | Cc1cccc2nc(-c3ccc(-c4ccc(NC(=O)Nc5ccc(F)c(F)c5F)cc4)cc3)[nH]c12 | 100 | 97 | 51
24 | OC(CNc1ccnc(Nc2ccccc2)n1)c1cccc(C(F)(F)F)c1 (stereo not given) | 100 | 61 | 16
25 | COc1ccc(S(=O)(=O)NCC2CCCN(CCCCCNC(=O)/C=C/c3ccc(Cl)c(Cl)c3)C2)cc1 (stereo not given) | 81 | 1 | 53
26 | CCNc1cc(C)nc(Nc2ccc(NC(=O)c3cccs3)cc2)n1 | 100 | 50 | 21
27 | Cc1cc(C(=O)CN2C(=O)NC(C)(c3ccc4ccccc4c3)C2=O)c(C)n1Cc1ccco1 (stereo not given) | 97 | 71 | 12
28 | CCC[C@@H]([C@@H](CC(C)C)C(=O)N[C@@H](CCCCNC(=O)c1ccccn1)C(=O)Nc1nccs1)N(O)C=O | 100 | 100 | 0
29 | O=C(O)c1ccc(-c2cnc3ccc(NC4CCC(O)CC4)nn23)cc1 (stereo not given) | 98 | 90 | 9
30 | COc1ccc2nccc(NCC3(O)CCN(CC(O)c4ccc5c(c4)NC(=O)CS5)CC3)c2n1.Cl (stereo not given) | 100 | 3 | 3
31 | COc1c(C2CCN(CCCCNC(=O)c3ccc(NC(=O)c4ccc(C#N)cc4)cc3)CC2)ccc2c1CCCC2 | 97 | 100 | 81
32 | COc1cccc(OC)c1-c1ccccc1NC(=O)N1CCCc2cc(C)ccc21 | 82 | 84 | 51
33 | O=C(Nc1ccccc1-c1nc2ccccc2s1)C(Cl)(Cl)Cl | 97 | 99 | 12
34 | O=C(NCCCCN1CCC(c2ccc(-c3ccco3)cc2)CC1)c1ccc(NC(=O)c2ccc(Cl)cc2)cc1 | 100 | 97 | 26
35 | O=C(N[C@@H](Cc1ccccc1)C(=O)NCCN1CCCCC1)c1ccc(O)c(-c2ccc(Cl)c(Cl)c2)c1 | 99 | 97 | 6
36 | Fc1ccc2[nH]c(-c3ccc(-c4cccc(CN5CCCCC5)c4)cc3)nc2c1.O=C(O)C(F)(F)F | 100 | 100 | 10
37 | Cc1cccc2nc(-c3cccc(-c4cccc(NC(=O)NCc5cccc(F)c5)c4)c3)[nH]c12 | 98 | 32 | 11
38 | Cc1cccc(CNc2ncc(C)c(NCCC(=O)Nc3ccccc3)n2)c1.O=C(O)C(F)(F)F | 81 | 10 | 18
39 | Cc1ccc(Nc2nc3cc(N(C)c4ccnc(Nc5cccc(CCS(C)(=O)=O)c5)n4)ccc3n2C)cc1.O=C(O)C(F)(F)F | 99 | 73 | 78
40 | COc1ccccc1CNC(=O)c1ccc(N2CCN(c3ccncc3)CC2)cn1.O=C(O)C(F)(F)F | 96 | 17 | 16

Row | SMILES | Inhibition [1] [%] | Inhibition [2] [%] | Inhibition [3] [%]
41 | COc1ccc(-n2ccnc2SCC(=O)Nc2cc(C)ccc2C)c(OC)c1 | 94 | 93 | 2
42 | CC(=O)Nc1ncc(C(=O)Nc2ccc(-c3cccc(-c4nc5cc(F)ccc5[nH]4)c3)cc2)s1 | 100 | 85 | 47
43 | COc1ccccc1N1CCN(CCCCNC(=O)c2ccc(NC(=O)c3ccc4ccccc4c3)cc2)CC1 | 97 | 18 | 16
44 | CN(C)CCCSc1ccccc1NC(=O)C=Cc1ccccc1 | 85 | 0 | 0
45 | CC(C)CN(c1nc(C(=O)NNC(=O)[C@H](CC2CC2)NC(=O)c2cc3cc(OCCN4CCCCC4)ccc3o2)cs1)C1CC1 | 97 | 98 | 2
46 | O=C1NC(c2ccccc2)C2(CCN(CC(O)COc3cccc4ncccc34)CC2)O1 (stereo not given) | 92 | 95 | 5
47 | COc1cccc(C23NC(=Nc4nc5ccccc5[nH]4)NC2(c2cccc(OC)c2)NC(=Nc2nc4ccccc4[nH]2)N3)c1 (stereo not given) | 100 | 99 | 0
48 | CCOC(=O)C1CCN(CCOc2cc(NC(=O)/C=C/c3ccccc3Cl)ccc2Br)CC1.O=C(O)C(=O)O | 87 | 29 | 6
49 | CC(=O)Nc1ccc(C(=O)Nc2ccc(-c3cccc(-c4nc5cc(C(F)(F)F)ccc5[nH]4)c3)cc2)cn1 | 100 | 98 | 29
50 | Cc1ccc2[nH]c(Nc3ccc(Nc4nc5cc(C)ccc5[nH]4)c(C)c3)nc2c1 | 99 | 94 | 12
51 | O=C(NCCCCCN1CCC(c2c[nH]c3ccccc23)C1)Nc1ccc(Cl)c(Cl)c1 (stereo not given) | 95 | 19 | 28
52 | O=c1cc(NCCC2CC=CCN2Cc2ccc(Cl)c(Cl)c2)[nH]c2ccccc12 (stereo not given) | 94 | 77 | 7
53 | Oc1cc(Nc2ccnc3cc(-c4ccc(CN5CCCCC5)o4)c(Cl)cc23)c(Cl)cc1F | 100 | 64 | 0
54 | CCCN(CCCN(CCCN(CCC)C(C)C)c1cc(C)nc(Nc2ccc(Cl)cc2)n1)C(C)C.O=C(O)C(=O)O | 100 | 99 | 39
55 | Cl.NOCCCCOc1cc(Cl)c(Cl)cc1Cl | 92 | 5 | 6
56 | O=c1ccc(-c2nc3cc(Cl)c(Cl)cc3n2Cc2ccc(Cl)cc2Cl)c[nH]1 | 88 | 67 | 0
57 | Cc1ccccc1Nc1nc(NCCc2ccccc2)nc2ccccc12 | 82 | 18 | 32
58 | Cc1ccc(-c2nn3c(O)c4c(nc3c2C)CCCC4)cc1 | 97 | 87 | 16
59 | CCOc1ccc(C(=O)N2CCOC(CCN3CCC(c4ccccc4)CC3)(c3ccc(Cl)c(Cl)c3)C2)cc1 (stereo not given) | 88 | 71 | 14
60 | CS(=O)(=O)c1ccc(CCNCc2ccc(-c3ccc(CN(C(=O)c4cccc(C#N)c4)C4CCN(Cc5ccccc5)CC4)cc3)nc2)cc1.O=C(O)C(F)(F)F | 96 | 56 | 20
